TSHR antag – antagonists of human thyroid stimulating hormone receptor. P16473. TSHR-expressing cells, TSH-stimulated cAMP HTRF, 2 h; active compounds read low. 330,000 tested, 0.2% active. activity change, negative = inhibition, % at 11.5 µM;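 active = activity change below a set negative limit, meaning inhibition stronger than a set level, cut at about -70% in these data; inconclusive = activity change between two set negative limits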
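TSHR-expressing cells, 200/well, pre-treated with compound, then stimulated with EC80 TSH (4nM final) for 2 hours at 37 deg C. cAMP measured by competitive HTRF: anti-cAMP cryptate antibody in lysis buffer plus cAMP-d2, read after 30 minutes at room temperature.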
PLK1 PBD inh – PLK1 (human) polo-box domain binding inhibition | P53350 | Plk1 PBD binding of FITC phosphopeptide, fluorescence polarization | 360,000 tested, 2.8% active | Potency, µM, actives largely listed as inhibitors; also: series mostly up to about 57 µM; nearly all actives have a fitted effect of over 65% in size
VDR inh – blocks the human vitamin D receptor | P11473 | VDR-SRC2-3 peptide fluorescence polarization, 2 h | 400,000 tested, 0.93% active | Potency, µM, most hits filed as inhibitors
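Compounds are added to VDR with labelled SRC2-3 coactivator peptide and held 2 h at room temperature. Inhibition of the VDR–peptide interaction is then read as a change in fluorescence polarization.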
Vif-APOBEC3F blk – Vif-A3F binding inhibition; HeLa A3F-eYFP + Vif (tagged APOBEC3F with the HIV-1 protein that degrades it), YFP fluorescence increase; Potency, µM (top dose mostly 46.1 µM); 390,000 tested, 0.2% active; also: nearly all actives have a fitted effect of over 65% in size
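HeLa cells stably expressing Vif plus C-terminally eYFP-tagged A3F were seeded, incubated overnight at 37 deg C, dosed with compound, incubated overnight again at 37 deg C. Yellow fluorescence (Ex 488/Em 500-530) reported blocked Vif-mediated A3F-eYFP degradation.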
Vif-A3G inh – Vif-A3G binding inhibition; Q9HC16; HeLa A3G-eYFP + Vif (tagged APOBEC3G with the HIV-1 protein that degrades it), YFP fluorescence, overnight; Potency, µM (highest dose often 46.1 µM), most hits filed as inhibitors; 410,000 tested, 0.076% active; also: nearly all actives have a fitted effect of over 60% in size
Target sequence (Q9HC16 whole entry, looked up): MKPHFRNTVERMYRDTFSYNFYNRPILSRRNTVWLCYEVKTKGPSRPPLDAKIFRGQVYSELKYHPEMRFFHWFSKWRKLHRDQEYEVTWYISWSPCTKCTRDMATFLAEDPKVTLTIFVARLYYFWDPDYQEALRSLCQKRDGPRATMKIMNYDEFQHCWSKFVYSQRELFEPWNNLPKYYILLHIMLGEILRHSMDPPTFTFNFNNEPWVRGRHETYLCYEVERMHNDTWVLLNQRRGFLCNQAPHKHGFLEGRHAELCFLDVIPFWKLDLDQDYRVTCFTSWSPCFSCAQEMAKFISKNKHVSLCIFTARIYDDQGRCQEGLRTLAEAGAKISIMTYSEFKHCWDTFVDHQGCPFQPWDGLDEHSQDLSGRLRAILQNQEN
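HeLa cells stably expressing Vif and C-terminally eYFP-tagged A3G, seeded overnight at 37 deg C, then exposed to compound by pintool overnight at 37 deg C. Rise in yellow fluorescence (Ex 488/Em 500-530, Acumen) marks blocked Vif-driven A3G degradation.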
Large screens that a line does not name were inactive. A selection: hits, their analogues and other compounds. The true share with any hit is near 3.1%. Unless noted, calls follow the shape of the dose curve; as a rule, active = well fitted curve in the direction sought with a large enough effect; inconclusive = small, poorly fitted or top-dose-only effect, or another doubt; inactive = no such curve, though single readings can be large; an effect the other way counts as inactive or inconclusive.

O=C(Cn1c(-c2ccccc2)c[n+]2ccsc12)c1ccc([N+](=O)[O-])cc1	PLK1 PBD inh 30µM
Cc1ccc(C)c2nc3sc(C(=O)N4CCOCC4)c(N)c3cc12	Vif-APOBEC3F blk inconclusive, Vif-A3G inh 10µM
O=C(Cc1cccs1)Nc1nnc(CCc2ccccc2)s1	none
COc1cc(/C=C2\C(=N)N3N=C(S(C)(=O)=O)SC3=NC2=O)ccc1OCCOc1ccc(C)cc1	PLK1 PBD inh inconclusive
O=C(CSc1cccc[n+]1[O-])CSc1cccc[n+]1[O-]	none
COc1c(C=O)c(O)cc2c1C(=O)c1ccccc1C2=O	VDR inh 7.1µM (no result: TSHR antag, PLK1 PBD inh, Vif-APOBEC3F blk, Vif-A3G inh)
CC(=O)Nc1ccc(SCC(=O)Nc2cc(C)on2)cc1	PLK1 PBD inh 23.8µM
COc1ccc2[nH]c(S(=O)Cc3ncc(C)c(OC)c3C)nc2n1 (stereo not drawn)	VDR inh 45µM (no result: TSHR antag, PLK1 PBD inh, Vif-APOBEC3F blk, Vif-A3G inh)
COc1ccc(-c2nn(-c3ccccc3)cc2/C=C2/SC(=S)N(CCC(=O)O)C2=O)cc1	PLK1 PBD inh 21µM, VDR inh inconclusive, Vif-APOBEC3F blk inconclusive
S=c1[nH]nc(COc2ccccc2)n1/N=C/c1ccccc1Cl	PLK1 PBD inh 27µM, Vif-APOBEC3F blk inconclusive
CC[C@H](C)[C@H](NC(=O)[C@H](Cc1ccc(O)cc1)NC(=O)[C@H](Cc1cnc[nH]1)NC(=O)[C@H](CCCNC(=N)N)NC(=O)[C@H](CC(C)C)NC(=O)[C@H](C)NC(=O)[C@H](CO)NC(=O)[C@H](Cc1ccc(O)cc1)NC(=O)[C@H](Cc1ccc(O)cc1)NC(=O)[C@H](CCCNC(=N)N)NC(=O)[C@H](C)NC(=O)[C@H](CCSC)NC(=O)[C@H](CC(=O)O)NC(=O)[C@H](CCC(=O)O)NC(=O)[C@H](C)NC(=O)[C@@H]1CCCN1)C(=O)N[C@@H](CC(N)=O)C(=O)N[C@@H](CC(C)C)C(=O)N[C@H](C(=O)N[C@H](C(=O)N[C@@H](CCCNC(=N)N)C(=O)N[C@@H](CCC(N)=O)C(=O)N[C@@H](CCCNC(=N)N)C(=O)N[C@@H](Cc1ccc(O)cc1)C(N)=O)[C@@H](C)O)[C@@H](C)CC	none (no result: TSHR antag, PLK1 PBD inh, Vif-APOBEC3F blk, Vif-A3G inh)
Cc1cc2c(cc1C)N[C@]1(C[C@H]3CCCC(=O)N4CC[C@@H](C1)[C@@H]34)C(=Nc1ccccc1C)N2	none (no result: TSHR antag, PLK1 PBD inh, VDR inh, Vif-APOBEC3F blk)
O=C(CCNC(=O)N1CC(=O)Nc2ccccc21)NCc1ccccc1Cl	none (no result: TSHR antag, VDR inh)
O=C(O)CCN1C(=O)/C(=C\c2ccncc2)SC1=S	none
CN(C)CCCCCCNc1nccc(N2CCN(C)CC2)n1	none (no result: TSHR antag, PLK1 PBD inh, VDR inh, Vif-APOBEC3F blk)
COc1ccc2c(c1O)C(=O)c1ccccc1C2=O	none (no result: PLK1 PBD inh, VDR inh, Vif-APOBEC3F blk, Vif-A3G inh)
COc1cccc(-n2nnnc2SCC(=O)Nc2ccc(NC(C)=O)cc2)c1	PLK1 PBD inh 23.8µM
CCCCCCCCN1[C@@H](CC(=O)OC)c2ccc(/C=C/C(=O)OC)cc2S1(=O)=O	none (no result: TSHR antag, PLK1 PBD inh, VDR inh, Vif-APOBEC3F blk)
CC(C)c1ccc(N(CC(=O)O)S(=O)(=O)c2cccnc2)cc1	PLK1 PBD inh 26.7µM
CCOC(=O)N1CCN(C(=O)Cn2ncc3ccccc32)CC1	PLK1 PBD inh 30µM
CC1=C/C(=N\OS(=O)(=O)c2ccccc2)C(C)=CC1=O	TSHR antag -84
CCOC(=O)N1CCN(C(=O)CSCc2ccccc2)CC1	VDR inh inconclusive
O=C(Cn1c(=O)sc2ccccc21)NCc1ccccn1	PLK1 PBD inh 21µM
Cc1ccccc1N1C(=O)c2cc(S(N)(=O)=O)c(Cl)cc2N[C@H]1C	none (no result: TSHR antag, PLK1 PBD inh, Vif-APOBEC3F blk, Vif-A3G inh)
CC1NC(=O)c2ccccc2-n2c1nc1cc(F)ccc1c2=O (stereo not drawn)	none (no result: PLK1 PBD inh, VDR inh, Vif-APOBEC3F blk, Vif-A3G inh)
Cc1ccc(N2CCN(Cc3nnc(-c4ccccc4F)o3)CC2)c(C)c1	none (no result: TSHR antag, PLK1 PBD inh)
O=C(CCl)c1ccc2[nH]c(=O)oc2c1	PLK1 PBD inh 7.5µM
NS(=O)(=O)c1ccc(N=Nc2ccc(O)c3ncccc23)cc1	Vif-APOBEC3F blk inconclusive
Cc1onc(C(=O)Nc2ccccc2C(F)(F)F)c1[N+](=O)[O-]	none
CCCCNC1C(CC)C(CCC)C(C#N)(C#N)C1(C#N)C#N (stereo not drawn)	VDR inh 45µM
CC1(C)CC(NS(=O)(=O)c2ccc(Cl)cc2)CC(C)(C)N1	VDR inh 89µM
FC(F)Oc1ccc(/C=N/n2c(Cc3ccc(Br)cc3)n[nH]c2=S)cc1	PLK1 PBD inh 9.5µM, VDR inh 79µM
CC1CCN(C(=O)C(C)OC(=O)CSc2ccc([N+](=O)[O-])cc2)CC1 (stereo not drawn)	PLK1 PBD inh 15µM, VDR inh inconclusive
COc1cccc(/C=N/n2c(COc3ccccc3)n[nH]c2=S)c1	PLK1 PBD inh 24µM
Cc1ccc(Cl)cc1N1CCN(Cc2nc3ccsc3c(=O)[nH]2)CC1	PLK1 PBD inh 30µM
O=C(NC(=S)Nc1ccc(N2CCCCC2)cc1)c1ccc2c(c1)OCCO2	none
Cc1ccc2nc3sc(C(=O)Nc4ccc(N5CCOCC5)cc4)c(N)c3cc2c1	none (no result: PLK1 PBD inh, VDR inh, Vif-APOBEC3F blk, Vif-A3G inh)
Cc1ccc(C)c(C(C)NC(=S)NCc2ccc(F)cc2)c1 (stereo not drawn)	Vif-APOBEC3F blk 11µM
CC(=NNS(=O)(=O)c1cccc([N+](=O)[O-])c1)c1ccc(-n2ccnc2)cc1	PLK1 PBD inh 19µM
